Most compounds without a hit are left out; they make up all but 1.8% or so of the library.
ABCB6 inh 2: ABCB6 transporter inhibitors, primary screen, K562-ABCB6 cells, flow cytometry, MLPCN library; K562-ABCB6 porphyrin accumulation, 1 h; hits give low values; fluorescence ratio to DMSO, % at 10 µM; 360,000 tested, 0.19% active;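 active = fluorescence ratio to DMSO below 75%, the collection mean minus 3 SD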;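 note: signal is porphyrin accumulated inside mitochondria; 100% equals median channel fluorescence of DMSO control wells; lower ratio means ABCB6 inhibition with less porphyrin fluorescence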
NRP1-CendR mod: modulators of CendR peptide binding to NRP-1, primary screen, biochemical, fluorescence polarization, uHTS; Neuropilin-1 (Homo sapiens), O14786; FAM-RPARPAR peptide binding to NRP-1; inhibition, % at 25 µM; 360,000 tested, 0.85% active; AID 602438, 2012;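 active = inhibition or corrected inhibition above about 18%, plus a signal ratio from 0.5 to 1.5, limit read from the data, passing the limit was not always enough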
Target sequence (O14786 whole entry, looked up): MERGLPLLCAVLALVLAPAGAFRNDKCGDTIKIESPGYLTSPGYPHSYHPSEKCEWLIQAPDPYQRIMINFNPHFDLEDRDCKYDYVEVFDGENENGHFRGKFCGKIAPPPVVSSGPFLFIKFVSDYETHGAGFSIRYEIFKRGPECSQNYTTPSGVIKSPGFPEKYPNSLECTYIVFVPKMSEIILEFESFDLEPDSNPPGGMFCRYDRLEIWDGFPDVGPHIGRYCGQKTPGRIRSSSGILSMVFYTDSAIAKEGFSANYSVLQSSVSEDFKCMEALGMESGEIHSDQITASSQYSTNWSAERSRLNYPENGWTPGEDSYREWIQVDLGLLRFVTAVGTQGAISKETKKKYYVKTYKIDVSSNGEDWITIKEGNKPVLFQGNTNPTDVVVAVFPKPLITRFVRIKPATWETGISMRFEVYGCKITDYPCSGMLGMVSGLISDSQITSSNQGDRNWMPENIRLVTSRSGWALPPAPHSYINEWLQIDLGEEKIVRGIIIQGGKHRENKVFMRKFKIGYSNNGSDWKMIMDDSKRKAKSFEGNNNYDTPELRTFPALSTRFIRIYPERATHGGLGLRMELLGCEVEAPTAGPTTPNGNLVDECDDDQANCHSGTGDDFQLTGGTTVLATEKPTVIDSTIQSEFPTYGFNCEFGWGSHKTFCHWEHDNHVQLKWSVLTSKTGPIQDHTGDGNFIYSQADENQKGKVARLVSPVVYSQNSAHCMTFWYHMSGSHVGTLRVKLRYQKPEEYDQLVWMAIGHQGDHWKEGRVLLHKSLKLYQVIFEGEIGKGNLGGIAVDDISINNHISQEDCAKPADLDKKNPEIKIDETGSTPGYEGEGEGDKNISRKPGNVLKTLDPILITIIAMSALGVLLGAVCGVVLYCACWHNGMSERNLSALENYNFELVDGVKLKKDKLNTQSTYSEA
INS-1E GSIS act: GLuc luminescence reporter in INS-1E cells, primary screen for activators of glucose-dependent secretion of insulin; AID 743287, 2014; 370,000 tested, 0.61% active; activation, % at 16.6 µM; INS-1E GLuc reporter insulin secretion, 2-3 h;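 active = lowest replicate activation of at least 40%, so every replicate reaches that level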;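 note: 0% = median of neutral control wells and 100% = median of IBMX positive control wells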
ARNT-TACC3 inh: disruptors of ARNT/TACC3 protein interaction, primary screen, biochemical, AlphaScreen, single concentration | 390,000 tested, 0.66% active | AID 623870, 2012 | Transforming acidic coiled-coil-containing protein 3 (Homo sapiens), Q9Y6A5 | AlphaScreen His-ARNT PAS-B/GST-TACC3 binding, luminescence; TACC3 fragment carries E629A point mutation | inhibition, % at 9.99 µM;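 active = mean inhibition of replicates at least 50% and at least half of replicates each reaching 50%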;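 note: 0% = complete ARNT plus TACC3 wells and 100% = ARNT alone without TACC3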
hiPSC survival: enhancers of single-cell hiPSC survival, primary screen, ATPlite luminescence | 100% = ROCK inhibitor wells, 0% = DMSO | survival enhancement, % at 20 µM | 360,000 tested, 0.044% active; in the data active = survival enhancement above about 18%;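 note: cells exposed to compounds for 16 hours before the ATP read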
ARNT Alpha ctr: AlphaScreen signal interference compounds, dose response, artefact control for ARNT-TACC3 interaction inhibitor project, biochemical, luminescence, cherry-pick; shares compounds with ARNT-TACC3 inh; AID 651705, 2012; His-ARNT PASB-GST AlphaScreen artifact counter-screen; 1,200 tested, 50% active; AC50, µM (highest dose often 68 µM), without a hit: at the top dose activity change, negative = signal decrease;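 active = every separate test run was called active for a drop in luminescence, with AC50 within twice the top valid dose, actives reach about 71 µM in these data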
* = called active by the depositor; nt = no result given; + = active, no number; [ ] = dose if it differs, or a comment.

SMILES	ABCB6 inh 2	NRP1-CendR mod	INS-1E GSIS act	ARNT-TACC3 inh	hiPSC survival	ARNT Alpha ctr
CCCCC(=O)NC(c1cccs1)c1cc(Cl)c2cccnc2c1O (stereo not given)	96.0	-0.8	-4.3	4.4	0.8	nt
Oc1ccccc1C(Nc1nccs1)c1ccc2cccnc2c1O (stereo not given)	97.0	-10.2	-0.8	61.1*	-0.6	11.9µM*
CCCCN(CC)c1nc(N)c2c(N)nc(OCC)cc2c1C#N	101.0	-39.8	nt	10.3*	1.7	-10.6%
CC(C)(C)c1cc(C(=O)NCCCn2ccnc2)cc(C(C)(C)C)c1	95.0	5.4	-21.6	60.7*	-0.4	-10.7%
Cc1ccc(-n2c(SCC(N)=O)nnc2-c2ccccn2)cc1	94.0	6.8	nt	54.7*	-4.0	-21.1%
C[C@@H]1CCCCO[C@H](CN(C)Cc2ccc(C(F)(F)F)cc2)[C@@H](C)CN([C@@H](C)CO)C(=O)c2cc(NS(C)(=O)=O)ccc2O1	nt	nt	-7.4	2.6	nt	nt
Cc1ccc(SCc2noc(C(=O)NCC3CCCO3)c2C(=O)O)cc1C (stereo not given)	99.0	15.4	17.6	-1.2	0.2	nt
O=[N+]([O-])c1cc(Cl)cc(/C=N\Nc2ccccn2)c1O	90.0	6.1	nt	56.0*	-0.5	25.4µM*
CCCC(=O)Nc1ccc2c(c1)C(=O)N(C)C[C@H](OC)[C@@H](C)CN(C(=O)C1CCCC1)[C@H](C)CO2	nt	nt	1.7	-5.5	nt	nt
COCc1cn(CC[C@@H]2CC[C@H](NC(=O)c3ccccc3)[C@@H](CO)O2)nn1	nt	nt	-6.9	-13.1	nt	nt
CS(=O)(=O)Nc1ccc2c(c1)[C@H]1C[C@@H](CC(=O)N3CCCCC3)O[C@@H](CO)[C@H]1O2	nt	nt	4.8	-4.9	nt	nt
COc1cc(C2Nc3ccccc3C(=O)N2NS(C)(=O)=O)c([N+](=O)[O-])cc1OC (stereo not given)	98.0	-3.5	5.2	+	0.0	-11.1%
CCCSC1=C(C#N)C(c2ccc(O)c(OC)c2)CC(=O)N1 (stereo not given)	100.0	0.3	-9.8	5.2	0.6	nt
O=C(N[C@H]1CC[C@@H](CCn2cc(-c3ccccc3)nn2)O[C@@H]1CO)c1cnccn1	nt	nt	9.2	+	nt	-3.3%[42 µM]
O=C(COC(=O)CCNS(=O)(=O)c1ccc(Cl)cc1)NCc1ccccc1	98.0	-10.3	-8.2	nt	-1.2	nt
CC(C)NC(=O)Nc1ccc2c(c1)C(=O)N([C@H](C)CO)C[C@H](C)[C@@H](CN(C)C(=O)Cc1ccccc1)OCCCC[C@H](C)O2	nt	nt	-0.4	96.7*	nt	-7.4%[38 µM]
O=C1CC(c2ccccc2)CC(O)=C1C=NCc1ccccc1 (stereo not given)	103.0	-11.0	4.5	0.2	-2.3	nt
COc1ccc(NC(=O)N[C@H]2CC[C@H](CCn3cc(-c4ccccn4)nn3)O[C@@H]2CO)cc1	nt	nt	24.1	20.0*	nt	36.4µM*
CNC[C@@H]1Oc2c(NS(=O)(=O)c3cn(C)cn3)cccc2C(=O)N([C@@H](C)CO)C[C@@H]1C	nt	nt	20.3	-17.1	nt	nt
O=C(COc1ccc(Cl)cc1)Nc1nnc(-c2ccco2)o1	106.0	-11.4	14.9	25.4*	-0.7	-31.1%
COc1ccccc1-c1ccc2c(c1)O[C@H](CN(C)CC1CC1)[C@H](C)CN([C@H](C)CO)S2(=O)=O	nt	nt	0.4	nt	nt	nt
Cc1cc(C)n2nc(-c3cccc(Br)c3)cc2n1	102.0	-2.7	6.9	51.3*	-0.5	8.2%
CCc1cnc(N2[C@H](C#N)[C@@H](c3ccc(C#CCC4CCCC4)cc3)[C@@H]2CO)s1	nt	nt	-4.4	nt	nt	nt
Oc1cccc2c(-c3nn[nH]n3)ccnc12	98.0	-4.1	5.2	67.9*	1.8	10µM*
C[C@@H]1CCCCO[C@@H](CN(C)S(C)(=O)=O)[C@@H](C)CN([C@H](C)CO)C(=O)c2cc(NC(=O)c3ccncc3)ccc2O1	nt	nt	20.7	-2.1	nt	nt
Cc1cc(C)c(S(=O)(=O)N2CCOC2CNC(=O)C(=O)NCCCn2ccnc2)c(C)c1 (stereo not given)	107.0	3.9	-12.8	62.9*	-0.4	42.4µM*
Cc1ccc(S(=O)(=O)N(C)C[C@H]2Oc3ccc(NC(=O)Nc4cccc5ccccc45)cc3C(=O)N([C@@H](C)CO)C[C@@H]2C)cc1	nt	nt	-36.5	nt	nt	nt

Screening data deposited in PubChem BioAssay by several laboratories.
